In PubChem BioAssay AID1851 (National Center for Advancing Translational Sciences (NCATS), 2009):
Hit rate of the full screen: of about 16,000 compounds, about 5,700 (36%) were called active. Roughly 24% stayed inconclusive and do not appear here. The list shows a part of the results. Values without a mark were called inactive. Calls follow the shape of the dose curve; as a rule, active = well fitted curve in the direction sought with a large enough effect; inconclusive = small, poorly fitted or top-dose-only effect, or effect the other way; inactive = no such curve, though single readings can be large or run the other way.

Target: Cytochrome P450 1A2 (Homo sapiens) (UniProt P05177)
Sequence (P05177 whole entry, looked up): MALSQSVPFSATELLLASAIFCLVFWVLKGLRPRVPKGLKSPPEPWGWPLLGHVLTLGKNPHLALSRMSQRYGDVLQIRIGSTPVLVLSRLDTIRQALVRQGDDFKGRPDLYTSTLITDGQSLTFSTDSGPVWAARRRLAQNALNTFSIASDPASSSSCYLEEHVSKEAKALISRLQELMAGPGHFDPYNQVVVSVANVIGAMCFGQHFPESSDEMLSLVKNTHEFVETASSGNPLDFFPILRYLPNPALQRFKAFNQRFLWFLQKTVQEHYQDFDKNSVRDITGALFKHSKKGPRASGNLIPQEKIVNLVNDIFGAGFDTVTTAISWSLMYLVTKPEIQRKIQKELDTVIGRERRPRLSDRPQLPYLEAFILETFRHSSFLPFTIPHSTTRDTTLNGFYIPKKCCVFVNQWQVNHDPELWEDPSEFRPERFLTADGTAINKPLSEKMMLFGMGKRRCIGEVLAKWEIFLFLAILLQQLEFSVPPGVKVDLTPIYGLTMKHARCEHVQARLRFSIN
Assay: Cytochrome panel assay with activity outcomes
Conditions: recombinant CYP, pro-luciferin dealkylation, luminescence, p450-cyp1a2; series mostly up to 57.1 µM; activity, negative = inhibition: at the top concentration
% is scaled to controls: 0 for no effect and ±100 for the full control effect.

SMILES	AC50	activity, negative = inhibition
Nc1cc(S(=O)(=O)O)cc2ccc(S(=O)(=O)O)cc12	–	-18.1% [at 2.29 µM]
C[C@@H](Cc1ccccc1)Nc1ncnc2c1ncn2[C@@H]1O[C@@H](CO)[C@H](O)[C@@H]1O	–	1.16%
COc1ccc(C(=O)N2CC3(CC(c4ccc(Cl)cc4)=NO3)C[C@H]2C(=O)NCC(N)=O)cc1 (stereo not given in full)	–	-12.9%
CON(C)C(=O)c1nnc2c(n1)[nH]c1ccccc12	–	1.4% [at 11.4 µM]
COC(=O)C1=C(NC(=O)c2cccc(OC)c2)CCS1	3.16 µM (active)	–
COC(=O)C(C)Sc1ccc2nnc(-c3ccc(F)cc3)n2n1 (stereo not given)	0.794 µM (active)	–
CN(Cc1cnc2nc(N)nc(N)c2n1)c1ccc(C(=O)N[C@@H](CCC(=O)O)C(=O)O)cc1	inactive	–
O=C1[C@@H]2[C@H]3[C@H](O)[C@H](O)C/C(=N/OCc4ccccc4)[C@H]3CC[C@H]2C(=O)N1c1ccc(F)cc1F	–	-0.404% [at 11.4 µM]
O=C(COC(=O)c1ccccc1Nc1cccc(C(F)(F)F)c1)NCc1ccco1	5.01 µM (active)	–
C[C@]1(OC(=O)/C=C\c2ccccc2)C[C@@H](O)[C@@]2(O)C=CO[C@@H](O[C@H]3O[C@@H](CO)[C@@H](O)[C@@H](O)[C@@H]3O)[C@H]21	–	-7.84% [at 25.6 µM]
COc1ccc(CCNC(=O)CC(NS(=O)(=O)c2ccc(NC(C)=O)cc2)C(C)C)cc1OC (stereo not given)	–	-6.9%
CCCNC1CCS(=O)(=O)C1 (stereo not given)	–	-7.33%
CC(NC(=O)CSc1nc(=O)cc(N)n1CCc1ccccc1)c1ccccc1 (stereo not given)	–	-15%
CCOc1ccc(N2C(=O)/C(=C/c3cc(OC)c(OC)c(OC)c3)N(CC(=O)OC)C2=S)cc1	–	12.3%
Cc1cnc(CNc2nc(-c3ccccc3C(F)(F)F)nc3ccccc23)cn1	12.6 µM (active)	–
C[C@@H]1C[C@H](C)CN(S(=O)(=O)c2cc(Cl)c(Oc3ccc([N+](=O)[O-])cc3Cl)c(Cl)c2)C1	–	-15.8% [at 11.4 µM]
Cc1ccc(S(=O)(=O)NC(CC(C)C)C(=O)Oc2ccc3c4c(c(=O)oc3c2)CCC4)cc1 (stereo not given)	3.98 µM (active)	–
Cc1nc2c(n1C1CCCCC1)C(=O)c1ccccc1C2=O	6.31 µM (active)	–
Nc1n[nH]c2ccccc12	–	-9.07% [at 2.29 µM]
COc1ccc(NC(=O)N2CC3(CCN(C(=O)c4ccco4)CC3)C2)cc1	–	-9.08%
COc1ccc(-n2c(=O)cnc3cnc(N4CCNCC4)nc32)cc1	12.6 µM (active)	–
CN(C1CCCCC1)S(=O)(=O)c1ccc(NC(=S)NC(=O)c2cccs2)cc1	–	3.78%
O=C(Cc1ccccc1I)Nc1ccccc1	12.6 µM (active)	–
O=C(NC1CCCCC1)c1sc(=S)n2c1[nH]c(=O)c1ccccc12	3.16 µM (active)	–

SMILES	AC50	activity, negative = inhibition
COC(=O)[C@@H]1CC[C@H](C)[C@@H](c2ccc(C)cc2)N1C(=O)c1ccc(/C=N\O[C@@H](C)CN2CCCCc3nc(C)c(C)cc32)cc1	–	-5.58% [at 11.4 µM]
Cc1cc(C(=O)NNCc2ccccc2)no1	12.6 µM (active)	–
Cc1cnc(CNc2ncncc2-c2cccc(C#N)c2)cn1	12.6 µM (active)	–
COc1ccc(N(CC(=O)NN=C2CCCC2)S(=O)(=O)c2ccccc2)cc1	–	-13.5%
Nc1nc(SCc2ccccc2[N+](=O)[O-])c2[nH]cnc2n1	5.01 µM (active)	–
O=C1/C(=C\c2ccc(Br)o2)SC(=Nc2ccccc2)N1c1ccccc1	0.126 µM (active)	–
Cc1cc(OCCn2cc(/C(N)=N/O)c3ccccc32)ccc1Cl	2 µM (active)	–
Cc1c(C(=O)O)nc(/C=C\C(=O)O)[nH]c1=O	–	-6.61% [at 11.4 µM]
O=C(NCCCn1ccnc1)c1ccc(Br)c(S(=O)(=O)N2CCOCC2)c1	1.78 µM (active)	–
CN(C)CCNc1ncnc2c1sc1nc(N3CCOCC3)c3c(c12)CC(C)(C)SC3	–	-27.4%
CCOc1ccc(NC(=O)CSc2nc(C)c3c(c2C#N)CCCC3)cc1	2 µM (active)	–
O=S(=O)(c1ccccc1)N1CCN(c2cc(-c3ccccc3)nc3ncnn23)CC1	0.794 µM (active)	–
CCOC(=O)c1oc2ccccc2c1NC(=O)c1ccc2c(c1)OCO2	1 µM (active)	–
FC(F)(F)c1ccccc1-c1nc(Nc2ccncc2)c2ccccc2n1	10 µM (active)	–
Cc1nn(C(=O)c2ccco2)c(C)c1Sc1ccc(Br)cc1	14.1 µM (active)	–
C[C@H](O/N=C1/[C@H]2O[C@@H]2[C@@H](O)[C@H]2[C@H]1CCn1c(=O)n(-c3ccccc3)c(=O)n12)c1cn([C@H]2COC[C@H]2O)nn1	–	4.91% [at 11.4 µM]
Cc1c(Cl)c([N+](=O)[O-])nn1CC(=O)Nc1c(C)n(C)n(-c2ccccc2)c1=O	–	-2.44%
Cc1cc(C)n(-c2ccc(Cl)c(C(=O)O)n2)n1	–	-1.29%
COCCN(C(=O)c1ccco1)c1nnc(-c2ccc(OC)cc2)s1	15.8 µM (active)	–
CN1CCN(c2ncc3nc(-c4cccs4)c(=O)n(Cc4cccs4)c3n2)CC1	15.8 µM (active)	–
COC(=O)N1CCC2(CCCN(Cc3ccc(C#N)cc3)C2)CC1	–	-17.3%
O=c1[nH]c(=S)[nH]nc1Cc1ccccc1	–	-3.25%
Nc1cccc2cnccc12	12.6 µM (active)	–
O=C(Nc1cccc(OC(=O)c2ccco2)c1)c1ccco1	22.4 µM (active)	–

SMILES	AC50	activity, negative = inhibition
Cc1ccc(NC(=O)c2cc(NC(=O)CCCC(=O)O)ccc2Cl)cc1Cl	–	4.24%
O=C(CC1C(=O)NCCN1C(=S)Nc1ccccc1)Nc1ccc2c(c1)OCCO2 (stereo not given)	–	-16%
COc1ccc(-c2nc(NC(=O)c3ccccc3)sc2-c2ccc([N+](=O)[O-])cc2)cc1	–	-4.3%
CN(C)C(CNC(=O)NC1CCCCC1)c1cccnc1 (stereo not given)	–	-32.9%
CC(=O)c1cnc2c(C(=O)O)cnn2c1C	–	2.54%
COc1ccc2[nH]cc(CCNc3ncncc3-c3ccccc3CN(C)C)c2c1	20 µM (active)	–
Clc1ccc(Sc2ccc(/C=N/n3cnnc3)o2)cc1	14.1 µM (active)	–
OCCN(C=NC1=NN(c2cccc(C(F)(F)F)c2)CC1)CCO	2.82 µM (active)	–
Cc1ccc(C(=O)NNC(=S)NC(=O)c2ccc(Cl)cc2)cc1	inactive	–
c1ccc2c(NC3CC3)nc(-c3ccoc3)nc2c1	0.316 µM (active)	–
CN=C1N[C@H](c2ccccc2)N(c2ccccc2)S1	1.26 µM (active)	–
COc1ccc(Oc2nc(C)cc(C)c2S(=O)(=O)c2ccc(C)cc2)cc1	–	-22.5%
C[N+](C)(N)Cc1csc(-c2ccc(Cl)cc2)n1	–	-4.22% [at 2.29 µM]
C=CCNS(=O)(=O)c1cccc2cc(C(=O)O)c(O)cc12	1.58 µM (active)	–
COc1cc(/C=C(/NC(=O)c2ccccc2)C(=O)Nc2ccccc2)c([N+](=O)[O-])cc1OC	–	-9.31%
COc1ccc(CNCCc2ccccc2)cc1OCC(N)=O	–	-6.42%
CSc1nc2ccccc2cc1/C=C(\C#N)c1ccc(Cl)cc1Cl	1.78 µM (active)	–
O=C(/C=C/c1ccc(Cl)cc1)Nc1ccc(N2CCCCC2)cc1	–	-7.34%
O=c1ccc(NS(=O)(=O)c2ccccc2)cn1Cc1ccc(Cl)c(Cl)c1	–	-26.6%
Cc1cccn2c(/C=N/OCc3ccc(F)cc3)c(-c3ccc(Cl)cc3)nc12	2 µM (active)	–
CN(C)c1ccc(-c2cc(NCc3ccccc3)ncn2)cc1	1 µM (active)	–
C=CCSc1ccsc1C(=O)O	–	4%
Cl/C(=C\n1cncn1)c1ccc(Cl)cc1Cl	0.0631 µM (active)	–
COc1cccc(C(=O)N2N=C(c3cccc(OC)c3)CC2(O)C(F)(F)F)c1 (stereo not given)	14.1 µM (active)	–

SMILES	AC50	activity, negative = inhibition
CCOC(=O)c1c(C)nc2sc3c(=O)n(-c4ccc(C)cc4)cnc3c2c1-c1ccc(OC)cc1	–	12.7%
CN(C)c1ncc2ncc(=O)n(C3CC3)c2n1	3.16 µM (active)	–
O=c1c(CCc2ccccc2)nc2cncnc2n1-c1ccccc1	15.8 µM (active)	–
CN1CCN(CCC=C2c3ccccc3Sc3ccc(S(=O)(=O)N(C)C)cc32)CC1	inactive	–
COc1ccc(NC(=O)N2CC3(CCN(C(=O)c4ccc(OC)cc4)CC3)C2)cc1	–	-21.6%
CN(C)c1ccc(-c2cc(-n3ccnc3)ncn2)cc1	0.158 µM (active)	–
O=C(CN1C(=O)NC2(CCCCCC2)C1=O)N1CCN(S(=O)(=O)c2ccc(Cl)cc2)CC1	–	-8.91%
CCCNC(=O)OC[C@@H]1O[C@H](CCO/N=C(\C)CCN2CCc3nc(-c4ccccc4)c(-c4ccccc4)cc3C2)C=C[C@@H]1Oc1ccc(OC)cc1	–	-4.45% [at 11.4 µM]
O=C(NCCCN1CCOCC1)C1COc2ccccc2O1 (stereo not given)	–	5.54%
CC1CCN(C(=O)Nc2ccc3nsnc3c2)CC1	11.2 µM (active)	–
Cc1cc(Cc2c(C)c(C)c(Cc3cc(C)cc(C(C)(C)C)c3O)c(C)c2C)c(O)c(C(C)(C)C)c1	–	4.96% [at 2.29 µM]
[Li+]	–	-2.16%
NS(=O)(=O)c1ccc(CCNC(=O)C2CCCN2C(=O)OCc2ccccc2)cc1 (stereo not given)	–	-9.88%
O=C(CCCN1C(=O)C2C3C=CC(C3)C2C1=O)N1CCN(c2ccccc2)CC1 (stereo not given)	–	-21.3%
COC(=O)c1sccc1NC(=O)c1cc(-c2ccc(C)cc2C)nc2ccccc12	–	-22.7%
O=C(O)/C(=C\c1ccc(O)cc1)c1cccc2ccccc12	–	-10.8% [at 11.4 µM]
CCCCn1c(SC(C)C(N)=O)nc2cc(C(=O)OC)ccc2c1=O (stereo not given)	1.78 µM (active)	–
CC1(C)CC2(CCO1)OC(=O)CC2C(=O)NCCc1ccccc1 (stereo not given)	–	12.8%
CCc1cc2c(NCCO)ncnc2s1	6.31 µM (active)	–
COC(=O)N1CCC2(CCCN(Cc3cc(C(F)(F)F)cc(C(F)(F)F)c3)C2)CC1	–	13.1%
C=CC(=O)NC(NC(=O)C=C)c1ccc(Br)cc1	–	-17.7%
COCCn1c(=O)c(C)nc2cnc(Nc3cccc(OC)c3)nc21	1 µM (active)	–
COc1ccc(-c2cnnc(CCCn3ccnc3-c3ccccc3)n2)cc1	–	-12.1% [at 11.4 µM]
